# Results as given in PubChem BioAssay (NCATS).
# Values joined by “and” are separate entries in the source; they are usually repeats but may differ in a detail not shown here. Identical values can stand only once. Unmarked numbers belong to inactive results. Results filed as inconclusive are left out. Where a call stands in place of a potency, no number is given. Active and inactive are the calls of the source. Unless noted, the call rests on the fitted dose curve; in most records, active means well fitted curve in the direction sought with a large enough effect; inconclusive means small, poorly fitted or top-dose-only effect, or another doubt; inactive means no such curve, though single readings can be large; an effect the other way counts as inactive or inconclusive.
# Experiments:
# ICS = assay: qHTS profiling for inhibitors of Plasmodium falciparum proliferation (AID 504749); further: nearly all actives have a fitted effect of over 60% in size; settings: P. falciparum in erythrocytes, SYBR Green DNA, 72 h; series mostly up to 28.7 µM
# In short: (§1)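 P. falciparum-infected erythrocytes (0.3% parasitemia, 2.5% hematocrit) incubated with compound 72 h at 37 C, 5% CO2. Parasite DNA detected by SYBR Green after lysis, overnight at room temperature; normalised to 0.29 uM artemisinin and DMSO.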
# W2 = assay: as above; settings: P. falciparum in erythrocytes, SYBR Green DNA, 72 h; series mostly up to 12.8 µM
# In short: as §1
# [1] = molecular target: Cytochrome P450 2C19 (Homo sapiens) (UniProt P33261); assay: qHTS Assay for Inhibitors and Substrates of Cytochrome P450 2C19 (AID 899); further: nearly all actives have a fitted effect of over 60% in size; further: potency means the concentration at half of the fitted maximal effect
# Chain of Cytochrome P450 2C19 (Homo sapiens) (P33261 whole entry, looked up): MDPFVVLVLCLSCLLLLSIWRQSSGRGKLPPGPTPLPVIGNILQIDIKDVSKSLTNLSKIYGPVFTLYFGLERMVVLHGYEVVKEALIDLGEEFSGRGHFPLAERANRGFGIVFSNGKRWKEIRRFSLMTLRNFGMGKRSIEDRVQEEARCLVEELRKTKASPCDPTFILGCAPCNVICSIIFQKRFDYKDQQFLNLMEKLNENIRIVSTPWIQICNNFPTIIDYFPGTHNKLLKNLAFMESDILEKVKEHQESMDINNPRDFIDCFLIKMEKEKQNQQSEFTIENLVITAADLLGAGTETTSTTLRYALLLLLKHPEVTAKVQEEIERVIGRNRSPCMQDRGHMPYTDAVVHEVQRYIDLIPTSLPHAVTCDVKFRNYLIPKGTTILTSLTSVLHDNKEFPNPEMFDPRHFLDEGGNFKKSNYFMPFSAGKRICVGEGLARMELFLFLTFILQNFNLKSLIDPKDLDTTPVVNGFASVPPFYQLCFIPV
# In short: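 Luminescent read-out of luciferin formed from Luciferin-H EGE (10uM, equal to KM). Enzyme 5nM in 50mM KPO4; compound added, 10 min at 37C, then NADPH regenerating system for 60 min at 37C. Full inhibition defined by 57uM ketoconazole.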
# [2] = Confirmation and Secondary Assay for Modulators of Hemoglobin Beta Chain Splicing at IVS2 705 locus (AID 930);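 further: HeLa cells stably expressing the EGFP-705 splicing reporter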
# In short: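 Restored EGFP fluorescence after 2-day compound exposure reports splicing correction in IVS2-705 EGFP reporter HeLa cells; positive control was 500 nM splice-blocking PNA oligo. Signal measured as well total peak GFP intensity (488 nm excitation).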
# [3] = Cell Viability - NIH 3T3 (AID 541); settings: NIH 3T3 cell viability, qHTS; activity change, negative = cytotoxicity: at 92.2 µM (top of the series); further: nearly all actives have a fitted effect of over 25% in size
# In short: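 Mouse NIH 3T3 fibroblasts, 1000 cells/well, rested 5 hr at 37 °C, then exposed to compound for 40 hr at 37 °C in complete medium. Viability read as intracellular ATP by CellTiter-Glo luminescence; AC50 from Hill-equation fits of concentration-response data.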
# [4] = Cell Viability - Mesenchymal (AID 546);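 further: cells exposed to compound for 40 hours before reading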
# In short: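 Human kidney mesenchymal cells from normal renal glomeruli, 1000 cells/well, rested 5 hr at 37 °C, then treated 40 hr at 37 °C in complete medium. Cellular ATP read by CellTiter-Glo luminescence; AC50 from Hill-equation fits.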
# [5] = Cellular Toxicity (caspase-3) HepG2 (AID 654);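 further: cells exposed to compound for 16 hours before reading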
# In short: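 HepG2 cells (1500/well) were treated 16 h at 37 °C in complete medium, then caspase 3/7 activity was read by Caspase-Glo luminescence. Data were normalized to DMSO and 100 uM tamoxifen; AC50 came from Hill-equation fits of qHTS concentration-response.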
# [6] = Cellular Toxicity (caspase-3) HUV-EC-C (AID 656)
# In short: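 Read-out: luminescence proportional to caspase 3/7 activity, measured 20 min after adding Caspase-Glo 3/7 reagent. Cells (HUV-EC-C) had received compound for 16 hr at 37°C. Increases relative to DMSO and 100 uM tamoxifen gave concentration-response AC50 values.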
# [7] = Cellular Toxicity (caspase-3) SHSY5Y (AID 657)
# In short: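 Cells plated and incubated 5 h at 37 °C, dosed over a concentration range, incubated 16 h, then given Caspase-Glo 3/7 reagent for 1 h at room temperature before luminescence reading. Staurosporine (10 uM) defined full stimulation.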
# [8] = Cellular Toxicity (caspase-3) BJ (AID 658)
# In short: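 BJ human foreskin fibroblasts, 1000 cells/well, treated 16 hours at 37 °C in complete medium; caspase 3/7 activity by Caspase-Glo luminescence after 1 hr at room temperature. Normalized to DMSO and 10 uM staurosporine; AC50 from Hill fits.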
# [9] = Cellular Toxicity (caspase-3) MRC-5 (AID 659)
# In short: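 MRC-5 human normal lung fibroblasts, 1500 cells/well, treated 16 h at 37 °C in complete medium. Caspase 3/7 measured by Caspase-Glo luminescence after 1 h at room temperature. Normalized to DMSO and 10 uM staurosporine; AC50 from Hill fit.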
# [10] = Cellular Toxicity (caspase-3) SK-N-SH (AID 661)
# In short: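 Human SK-N-SH neuroblastoma cells, 1500/well, were exposed to compounds for 16 hours at 37 °C. Caspase-Glo 3/7 luminescence was normalized to DMSO (basal) and 10 uM staurosporine (100%), and AC50 came from a Hill fit.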
# [11] = Cellular Toxicity (caspase-3) H-4-II-E (AID 663);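 further: cells exposed to compound for 16 hr before readout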
# In short: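 Rat hepatoma H-4-II-E cells (1500/well) plated 5 hr, then exposed to compound titrations for 16 hr at 37 °C. Caspase-Glo 3/7 luminescence read after 20 min at RT; data normalized to DMSO and 100 uM tamoxifen, AC50 from Hill fits.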
# [12] = Cellular Toxicity (caspase-3) N2a (AID 665); settings: N2a cells, luminescence, normalized: DMSO 0%, 10 µM staurosporine 100%; at 92.2 µM (top of the series);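 further: compound exposure lasted 16 h at 37 °C before readout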
# In short: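 Mouse N2a neuroblastoma cells, 1500 per well, treated 16 h at 37 °C in complete medium; caspase-3/7 activity by Caspase-Glo luminescence after 1 h. Normalized to DMSO and 10 uM staurosporine; AC50 from Hill fits.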
# [13] = Cellular Toxicity (caspase-3) NIH 3T3 (AID 666);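 further: caspase signal read after 16 h compound exposure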
# In short: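 Mouse NIH 3T3 fibroblasts (1000/well) treated 16 h at 37 C; caspase-3/7 activity measured by Caspase-Glo 3/7 luminescence after 20 min. Normalized to DMSO and 100 uM tamoxifen; AC50 from Hill fits.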
# [14] = MultiTox-Fluor Cytotoxicity Assay - LYMP1-002 - Live Cells (AID 955)
# In short: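 Human lymphoblastoid LYMP1-002 cells, 2500/well, treated 16 h at 37 C in complete medium. Live-cell protease activity via GF-AFC fluorescence (Ex/Em 405/510) after 60 min reagent incubation; AC50 from Hill fits.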
# [15] = qHTS assay for small molecule agonists of the antioxidant response element (ARE) signaling pathway measured by Nrf2-dependant transcriptional activity - cell viability counter screen (AID 720653; active means well fitted curve in the direction sought with a large enough effect in the repeat runs; an effect the other way counts as inactive or inconclusive); settings: ARE-bla HepG2 viability, CellTiter-Glo ATP luminescence, 16 h; hits give low values
# In short: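 ARE-bla HepG2 cells treated with compounds for 16 h at 37C; this counter screen measures viability as intracellular ATP by CellTiter-Glo luminescence after 30 min at room temperature.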
# [16] = qHTS assay for cell viability of HEK293 cells (AID 743288); settings: ATP luminescence (CellTiter-Glo), 18 h; max response: hits give low values; further: nearly all actives have a fitted effect of over 50% in size
# In short: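 The Tox21 protocol used parental HEK293 cells treated for 18 h at 37 C with compounds delivered by pintool; ATP-coupled luminescence after 30 min at room temperature gave viability.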
# [17] = Cell Viability - HepG2 (AID 433; calls by dose curve;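 further: potency means the concentration at half of the fitted maximal effect; potency for ATP loss meaning cytotoxicity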); settings: qHTS
# In short: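 Cytotoxicity is scored as loss of intracellular ATP in HepG2 cells exposed to compounds for 40 h. Concentration-response curves, normalized to DMSO and 100 uM tamoxifen, give AC50 values.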
# [18] = Cell Viability - LYMP2-025 (AID 976); further: potency means the concentration at half of the fitted maximal effect
# In short: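 Human lymphoblastoid LYMP2-025 cells, 2500/well, exposed 24 h at 37 C in complete medium in 1536-well qHTS. Viability as cellular ATP by CellTiter-Glo luminescence; AC50 from Hill fits of concentration-response data.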
smiles,measurement,setting,value
C[C@]12CC[C@H](O)CC1=CCC1C2CC[C@]2(C)C(=O)CC[C@@H]12 (some centres not stated),Potency,ICS,inactive
same,Potency,W2,inactive
Clc1ccccc1-c1cncnc1NCCc1cnc[nH]1,Potency,[1],0.0126 µM (active)
O=C1c2ccccc2-c2cccc3cccc1c23,Potency,[2],inactive
COc1cc2c(cc1-c1cc3cc4ccoc4cc3oc1=O)OCO2,Potency,[2],inactive
CCNC[C@H](O)c1cccc(O)c1,Potency,ICS,inactive
same,Potency,W2,inactive
CCOCN(C(=O)CCl)c1c(C)cccc1CC,"activity change, negative = cytotoxicity",[3],-155% (active)
same,outcome,[4],inactive
same,outcome,[5],inactive
same,outcome,[6],inactive
same,outcome,[7],inactive
same,outcome,[8],inactive
same,outcome,[9],inactive
same,outcome,[10],inactive
same,outcome,[11],inactive
same,caspase-3 activation,[12],-0.109%
same,outcome,[13],inactive
same,outcome,[14],inactive
same,max response,[15],-15.8% and -13.8%
same,max response,[16],-18.2% and -18.7%
COc1ccc2c(c1O)-c1c(OC)c(OC)cc3c1[C@H](C2)N(C)CC3,Potency,[1],inactive
C=CCc1ccc2c(c1)OCO2,Potency,[17],> 92 µM
same,"activity change, negative = cytotoxicity",[3],-6.05%
same,outcome,[4],inactive
same,outcome,[5],inactive
same,outcome,[6],inactive
same,outcome,[7],inactive
same,outcome,[8],inactive
same,outcome,[9],inactive
same,outcome,[10],inactive
same,outcome,[11],inactive
same,caspase-3 activation,[12],-4.3%
same,outcome,[13],inactive
same,Potency,[2],inactive
same,outcome,[14],inactive
same,Potency,[18],inactive
same,max response,[15],-4.7%
same,max response,[16],-8.48%
CCc1cccc(CC)c1N(COC)C(=O)CCl,Potency,[17],> 92 µM
same,"activity change, negative = cytotoxicity",[3],-147% (active)
same,outcome,[4],inactive
same,outcome,[5],inactive
same,outcome,[6],inactive
same,outcome,[7],inactive
same,outcome,[8],inactive
same,outcome,[9],inactive
same,outcome,[10],inactive
same,outcome,[11],inactive
same,caspase-3 activation,[12],4.56%
same,outcome,[13],inactive
same,Potency,[2],inactive
same,outcome,[14],inactive
same,Potency,[18],inactive
same,max response,[15],6.28% and -3.56%
same,max response,[16],-15.4% and -21.3%
ClC(Cl)=C(c1ccc(Cl)cc1)c1ccc(Cl)cc1,Potency,[17],> 92 µM
same,"activity change, negative = cytotoxicity",[3],7.39% and -2.45%
same,outcome,[4],inactive
same,outcome,[5],inactive
same,outcome,[6],inactive
same,outcome,[7],inactive
same,outcome,[8],inactive
same,outcome,[9],inactive
same,outcome,[10],inactive
same,outcome,[11],inactive
same,caspase-3 activation,[12],2.33% and 2.48%
same,outcome,[13],inactive
same,Potency,[2],inactive
same,outcome,[14],inactive
same,Potency,[18],inactive
same,max response,[15],6.47% and -9.67% and -6.97%
same,max response,[16],-14.7% and -6.72% and -17.4%
C/C=C/c1ccc2c(c1)OCO2,Potency,[17],> 92 µM
same,"activity change, negative = cytotoxicity",[3],-3.37%
same,outcome,[4],inactive
same,outcome,[5],inactive
same,outcome,[6],inactive
same,outcome,[7],inactive
same,outcome,[8],inactive
same,outcome,[9],inactive
same,outcome,[10],inactive
same,outcome,[11],inactive
same,caspase-3 activation,[12],0.0142%
same,outcome,[13],inactive
same,Potency,[2],inactive
same,outcome,[14],inactive
same,Potency,[18],inactive
same,max response,[15],-6.6%
same,max response,[16],-1.69%
C[N+]1([O-])[C@@H]2CC(OC(=O)[C@@H](CO)c3ccccc3)C[C@@H]1[C@H]1O[C@H]12 (some centres not stated),Potency,ICS,inactive
same,Potency,W2,inactive
ClC1=C(Cl)C2(Cl)C3C4C=CC(C4)C3C1(Cl)C2(Cl)Cl (configuration not stated),Potency,[17],> 92 µM
same,"activity change, negative = cytotoxicity",[3],-10.7%
same,outcome,[4],inactive
same,outcome,[5],inactive
same,outcome,[6],inactive
same,outcome,[7],inactive
same,outcome,[8],inactive
same,outcome,[9],inactive
same,outcome,[10],inactive
same,outcome,[11],inactive
same,caspase-3 activation,[12],2.47%
same,outcome,[13],inactive
same,outcome,[14],inactive
same,Potency,[18],50.1 µM (active)
same,max response,[15],-5%
same,max response,[16],-24.9%
CNC(=O)O/N=C/C(C)(C)SC,Potency,[17],> 92 µM
same,"activity change, negative = cytotoxicity",[3],-9.42%
same,outcome,[4],inactive
same,outcome,[5],inactive
same,outcome,[6],inactive
same,outcome,[7],inactive
same,outcome,[8],inactive
same,outcome,[9],inactive
same,outcome,[10],inactive
same,outcome,[11],inactive
same,caspase-3 activation,[12],-2.85%
same,outcome,[13],inactive
same,Potency,[2],inactive
same,outcome,[14],inactive
same,Potency,[18],inactive
same,max response,[15],2.17% and 5.56%
same,max response,[16],-1.1% and -12.4% and -2.16%
O=C(O)COc1ccc(Cl)cc1Cl,Potency,[17],> 92 µM
same,"activity change, negative = cytotoxicity",[3],-11.4% and -12.3%
same,outcome,[4],inactive
same,outcome,[5],inactive
same,outcome,[6],inactive
same,outcome,[7],inactive
same,outcome,[8],inactive
same,outcome,[9],inactive
same,outcome,[10],inactive
same,outcome,[11],inactive
same,caspase-3 activation,[12],-2.05% and -1.8%
same,outcome,[13],inactive
same,Potency,[2],inactive
same,outcome,[14],inactive
same,Potency,[18],inactive
same,max response,[15],-0.488% [middle of 4 runs]
same,max response,[16],0.426% [middle of 4 runs]
